Laboratory results reported in the supplement of paper PMC6555819.

Test system: VDR:RXRa (NR concentration 270 nM, RXRa partner concentration 90 nM)
Assay: PBM binding z-score (relative to random genomic background probes); higher = stronger binding; sequences stand for … in GC…GCGATTGACAGCGTAGAATGAAGG
Procedure: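 Protein-binding microarray (Agilent 4x180K custom design, double-stranded 60-nt probes: 5' GC cap, 34-nt variable region, 24-nt constant primer region; full probe sequence given). Purified or IVT nuclear receptor:RXRα heterodimers (3:1 NR:RXRα, mostly 270:90 nM) or homodimers were incubated for 1 h in PBS with 2% milk and no ligand, then detected with Alexa488 antibodies. Fluorescence from o1-orientation probes (~5 replicates averaged) was converted to z-scores against 500 random hg19 background probes. Variable regions are seed direct-repeat (DR0–DR5) sites, all their single-nucleotide variants and half-site ablations.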

| Sequence | PBM binding z-score |
| --- | --- |
| CGTACTAGGTCAAAGGACAGTGAAAGGCGACGTA | 1.33 |
| GCTTACGGGTCAAAGGTTAAAGCATGAATAGAAT | 5.38 |
| GATACAGGGTCAATGCCAGAGTACGCGTATTGAT | 3.93 |
| ACTCGGAGGACAAAGGTGAGAGCTACGCCAGTGA | 0.122 |
| TGGCCTAGGTCATGCGGGCCAGTATAGTGTCGGC | 2.64 |
| ATATGTAGGTTAGGGTTATTCAGAAAGTAGGGAA | 1.94 |
| CAAACTAGGTCACAGAGGTTAAAGTCCGTGCGTA | 6.72 |
| AGAATGAGGTTACCAGAGATCAGGGAAACGCTTG | 1.72 |
| GCTCGGAGGACAAGGTCAGGGCTTTGTCCGTAGA | 1.64 |
| TAGCCAAGGTCAGATCGGGCCAGTATACGCTATA | 3.07 |
| TCATATAGGTTAAAGGTGAAAGTCGGTGTGGTAA | 3.02 |
| TCGGGTAGGTTACGGGGGCATTCAGGGATGAAGA | 4.77 |
| ATCGAAAGGTCGACGAGGAGAGTATACACCGTTT | 3.3 |
| CCTTACGGTTCACTGACAGGTTATAGCATTTGGA | 2.6 |
| CGAACTAGGTCACCAGAACAGTGAAGAGGTTGGA | 1.86 |
| CAAACTAGGTCAAAGGTCAGAGTCGAGCCAACCA | 5.78 |
| CCTTACGGGTCAAGGTTATATCACGGGTGGTACG | 3.49 |
| TCTAGCTGGTCAAAGGTCACACACTCGAAATGCG | 5.36 |
| CAAACTAGGTCAAAGGTCAAACTCGAGCCAACCA | 6.96 |
| GCTGCTAGGTCAGGTTGGTCAACTAACGGGTACG | 0.9 |

| Sequence | PBM binding z-score |
| --- | --- |
| TCGAGTAGGTTACCGGGGCATTCAGGGATGAAGA | 0.816 |
| CCCCGGAGGACAGAAGGTCAGAGCTGTCCGCTTT | 0.723 |
| TCGAGTAGATTACGGGGGCATTCAGGGATGAAGA | 2.83 |
| CCCGCTAGGTCATGGTCAGCTAATCTACAGTATG | 1.69 |
| CGAACTAGGTCACCAGGACAGTGACGAGGTTGGA | 2.13 |
| CGAACTAGGTCACCAGGACAGTCAAGAGGTTGGA | 2.18 |
| CGAACCAGGTCACCAGGACAGTGAAGAGGTTGGA | 3.17 |
| AGAATGGGGTTATTAAGATCAGGGAATTGCGGTC | 4.05 |
| CCCACTGGGGCAAAGGTTACCATACTCAGTACGA | 1.61 |
| TAGCCTCGGTCATTCAGGGGCCAGTATAGAAAGC | 0.169 |
| CGAACTAGGTCAAAGGACAGTAAAAGGCGACGTA | 1.55 |
| CATACTAGGTCAAAGGTCAAAGTCGAGCCAACCA | 6.61 |
| ATATGTAGGCTAGGGTCATTCAGAAAGTAGGGAA | 3.8 |
| GCTTACGGGTCAAAGGTTATGGCATGAATAGAAT | 5.58 |
| ATCTCTAGGTAACAAGGTCAGTGAAAGAGAGGAC | 2.12 |
| CGTCAAAGCTCAACTAAGGTAACGTAAAGCACGC | 0.0405 |
| TAGCCTAGGTCATGCGGGCCAGCATAGTGTCGGC | 2.7 |
| AGTCAAAGTTCACGACGAGGTAACGTAAAGCACG | 5.05 |
| CCTACTGGGCCACTCAGAGGTCATTGATCATATG | 4.06 |
| GCTTACGGGTCAAAGGTTACAGCATGAATAGAAT | 5.69 |
